Bioassay records: PubChem, The Scripps Research Institute Molecular Screening Center
PLC-gamma1 inh – inhibitors of human phospholipase C gamma1. purified PLC-gamma1, fluorogenic substrate, fluorescence. inhibition, % at 12.2 µM. actives 0.84% (n = 370,000). AID 720700
Target sequence (P19174 whole entry, looked up): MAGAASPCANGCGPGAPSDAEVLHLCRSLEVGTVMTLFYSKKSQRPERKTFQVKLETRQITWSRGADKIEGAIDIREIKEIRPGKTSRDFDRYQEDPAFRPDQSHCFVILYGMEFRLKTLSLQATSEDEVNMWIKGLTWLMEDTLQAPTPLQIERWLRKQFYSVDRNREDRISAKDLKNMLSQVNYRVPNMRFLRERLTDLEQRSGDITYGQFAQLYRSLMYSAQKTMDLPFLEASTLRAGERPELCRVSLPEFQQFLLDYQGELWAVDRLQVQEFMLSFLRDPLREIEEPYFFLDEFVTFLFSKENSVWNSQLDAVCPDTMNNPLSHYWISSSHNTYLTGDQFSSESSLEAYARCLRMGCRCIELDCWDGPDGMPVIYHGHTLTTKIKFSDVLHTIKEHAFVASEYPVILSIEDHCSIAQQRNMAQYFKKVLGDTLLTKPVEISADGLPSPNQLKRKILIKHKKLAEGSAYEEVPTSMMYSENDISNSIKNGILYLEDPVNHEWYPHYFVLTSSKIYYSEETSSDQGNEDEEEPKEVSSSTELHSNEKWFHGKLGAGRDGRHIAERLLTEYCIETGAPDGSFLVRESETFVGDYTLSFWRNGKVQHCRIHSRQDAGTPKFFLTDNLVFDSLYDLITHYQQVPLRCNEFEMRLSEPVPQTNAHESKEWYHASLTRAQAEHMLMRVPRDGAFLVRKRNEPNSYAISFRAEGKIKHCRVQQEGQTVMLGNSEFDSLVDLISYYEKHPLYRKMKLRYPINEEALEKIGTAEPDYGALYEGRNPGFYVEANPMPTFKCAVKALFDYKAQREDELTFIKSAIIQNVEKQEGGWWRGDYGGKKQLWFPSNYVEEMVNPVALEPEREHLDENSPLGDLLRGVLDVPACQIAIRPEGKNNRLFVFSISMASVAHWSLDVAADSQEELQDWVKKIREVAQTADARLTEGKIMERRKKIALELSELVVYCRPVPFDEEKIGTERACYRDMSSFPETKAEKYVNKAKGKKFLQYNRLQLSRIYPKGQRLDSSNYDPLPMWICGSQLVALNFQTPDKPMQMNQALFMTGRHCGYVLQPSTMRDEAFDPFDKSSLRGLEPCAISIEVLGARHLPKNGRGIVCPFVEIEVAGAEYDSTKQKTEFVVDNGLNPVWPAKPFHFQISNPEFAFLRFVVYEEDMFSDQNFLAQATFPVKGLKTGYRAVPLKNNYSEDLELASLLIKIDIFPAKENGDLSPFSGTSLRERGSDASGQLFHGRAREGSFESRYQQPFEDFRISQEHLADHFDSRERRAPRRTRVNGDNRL
DAGLB inh – diacylglycerol lipase beta (human) inhibition | Q8NCG7 | HEK293T DAGLB membrane lysate, EnzChek fluorogenic substrate | actives 0.059% (n = 340,000) | inhibition, % at 5.17 µM; in the data active = inhibition above about 34%;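 also: 0% = enzyme with vehicle and 100% = wells lacking enzyme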
sPLA2-III inh – Inhibits HGIII-sPLA2 liposome hydrolysis, primary screen; QFRET BODIPY PC-A2 liposome hydrolysis, fluorescence; inhibition, % at 12.2 µM; actives 0.56% (n = 370,000); AID 743126;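 active = inhibition above mean plus 3 SD of compounds lying within the high and low control bounds, cut at about 19% in these data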;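 also: 0% = median of test compound wells and 100% = no enzyme DMSO wells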
PLCb3 inh – PLC-beta3 (human) inhibition, primary screen; Purified PLC-beta3, fluorogenic substrate, fluorescence; inhibition, % at 12.2 µM; actives 0.18% (n = 370,000); AID 720704; in the data active = inhibition above about 11%;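 also: 0% = median of compound wells on plate and 100% = full blocker control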
PLCg1 ctr – inhibits human PLC-gamma1 in PLC-beta3 counter-screen | actives 3.1% (n = 3,300) | shares compounds with PLC-gamma1 inh | purified PLC-gamma1, fluorogenic substrate, fluorescence | inhibition, % at 12.3 µM
PLCbeta3 conf – human PLC-beta3 inhibition, confirmation; shares compounds with PLC-gamma1 inh; purified PLC-beta3, fluorogenic substrate fluorescence; inhibition, % at 12.3 µM; actives 1% (n = 3,300); in the data active = inhibition above about 11%
Starred values were filed as active, the others as inactive; x = no result given. Shown are actives, neighbours in structure and some others; about 1.5% of the full set was active somewhere. Rule as the data show it, unless noted: active = inhibition above about 9.5%; inactive = the rest.

SMILES	PLC-gamma1 inh	DAGLB inh	sPLA2-III inh	PLCb3 inh	PLCg1 ctr	PLCbeta3 conf
O=C(NCCN1C(=O)C2C3C=CC(C3)C2C1=O)c1cc(Cl)cc(Cl)c1 (stereo not drawn)	1	x	-1	3	x	x
C=CCN(CC#Cc1ccccc1)CC1CC1	0	x	4	1	x	x
CCc1ccccc1NC(=O)CCS(=O)(=O)c1ccc(Br)cc1	0	-1	-6	-2	x	x
COc1ccc(S(=O)(=O)N2CCc3ccccc3C2)cc1OC	13*	-1	-15	5	-4	-4
CCn1c(SCC(=O)Nc2nc(C)c(C)s2)nnc1-c1cccnc1	9.8*	0	11	0	2	1
Nc1c(C(=O)N2CCN(c3ccccc3)CC2)nnn1Cc1ccc(Cl)cc1	1	x	2	4	x	x
Cc1ccc(C2=CCN(C)C(=O)N2c2ccc(Br)cc2)cc1	4	x	6	-3	x	x
Cn1c(CNc2ccccc2F)nc2ccccc21	3	x	2	1	x	x
COc1cc(C23CCCN(CCC(C(C)(C)C)C2)C32OCCO2)cc(OC)c1OC (stereo not drawn)	11*	x	-11	2	2	4
CCC[C@H]1[C@@H](NC(=O)c2ccc(OC)cc2)CC[C@@]23CCCN2C(=O)CCC[C@@H]13	2	x	4	2	x	x
COc1ccc2c(c1)CNC2CS(=O)(=O)NCc1ccccc1 (stereo not drawn)	-25	x	2	-34	x	x
O=C(Nc1ccc(C(O)c2ccccc2)cc1)[C@@H]1O[C@H](CO)[C@H](O)[C@H](O)[C@H]1O (stereo partly drawn)	14*	x	13	8	-7	-2
CN1CC[C@]2(CCN3CCc4c(oc5ccccc45)[C@@H]3C2)N(C)C1=O	-34	1	4	25*	-15	-14
Cc1[nH]c2ccccc2c1Cc1n[nH]c(=S)o1	1	1	11	-2	x	x
O=C(NNC(=O)c1ccc2ccccc2c1O)c1cccs1	-2	5	7	-10	x	x
Cc1cccnc1NC(=O)Nc1cccc(C(F)(F)F)c1	10*	-2	0	3	-5	-5
O=C(c1ccc2snnc2c1)N1CCN(c2ccccc2)CC1	-1	-5	5	4	x	x
CC(=O)c1cn(-c2ccc([N+](=O)[O-])cc2)c(=O)n(C)c1=O	3	2	-4	-2	x	x
O=S(=O)(CS(=O)(=O)c1ccc(Br)cc1)c1ccc(Br)cc1	27*	x	4	0	21*	1
CC(C)=CCC/C(C)=C/CN1C(=O)N(c2ccc(F)cc2)[C@H]2C[C@@H](c3ccccc3)[C@@H](C)[C@@H](C(=O)N3CCOCC3)C[C@H]21	-1	x	1	-1	x	x
O=C(NCc1ccccc1)N1CCCC1	0	-1	-5	-7	x	x
CC(=O)Nc1cccc(-c2ccnc3c2CC(C(=O)NCC2CCOCC2)O3)c1 (stereo not drawn)	12*	x	8	13*	-1	3
COc1cc2c(cc1NC(=O)CSc1nnc(-c3cccnc3)n1-c1ccc(Br)cc1)oc1ccccc12	0	x	1	2	x	x
C(=N\Nc1nc2ccccc2[nH]1)/c1ccccn1	0	4	12	0	x	x
CCOC(=O)C1CCN(C(=O)c2c(-c3c(F)cccc3Cl)noc2C)CC1	10*	-3	2	3	-3	-17
SMILES	PLC-gamma1 inh	DAGLB inh	sPLA2-III inh	PLCb3 inh	PLCg1 ctr	PLCbeta3 conf
Cc1nn(-c2cc(C(F)(F)F)ccc2Cl)c2nc(C(F)(F)F)[nH]c(=O)c12	4	3	-3	12*	-2	-6
Cc1ccc2c(c1)-c1c(ssc1=S)C(C)(C)N2C(=O)CSC1=NCCS1	0	22	11	-1	x	x
O=C(Nc1ccc([N+](=O)[O-])cc1)Nn1cnnc1	12*	-2	1	4	-3	-3
O=C(CNC(=O)c1ccccc1F)OCC(=O)N1CCCc2ccccc21	4	1	6	4	x	x
Cc1sc2ncn(CC(=O)NCCN3CCOCC3)c(=O)c2c1S(=O)(=O)N1CCC(C)CC1	11*	1	7	3	-8	-5
O=C(OCc1ccccc1C(F)(F)F)c1cc([N+](=O)[O-])ccc1N1CCOCC1	10*	-4	-11	3	-1	2
Cc1cc(Oc2ccc([N+](=O)[O-])cc2)nc(N2CCOCC2)n1	12*	-1	7	7	-1	-7
Cc1ccc(C(=O)C2CCN(CC(=O)N3CCOCC3)CC2)cc1	2	x	3	2	x	x
CC(C)NC(=O)N[C@H]1C[C@@H]2O[C@H](CO)CC[C@@H]2O[C@@H]1CCc1ccc(-c2ccccc2F)cc1	0	x	-10	0	x	x
CCc1nc2c(OCc3ccc(Cl)cc3Cl)cccn2c1N(C)C(=O)c1ccccc1F	4	x	-8	11*	-4	-4
C/C(=C/c1[nH]c(N)[n+](CC2CC2)c1Cc1ccccc1)Cn1[nH]c(=O)n(-c2ccccc2)c1=O	0	x	1	-2	x	x
Cc1ccccc1NC(=O)CNc1ccc(Cl)c(C(F)(F)F)c1	13*	-1	-12	16*	3	7
COc1ccccc1C(=O)N(CN1CCCC1=O)c1cccc(Cl)c1	0	-2	1	0	x	x
CC(=C/C(=O)O)/C(=C/c1ccccc1)C(=O)O	10*	-3	-5	0	-4	1
CCCCCCCCN1C(=O)[C@@H](CC(=O)NCCCOCCCC)C[C@@]2(C(=O)OC)C1=C[C@H](COCc1ccccc1)O[C@@H]2C	-5	x	-16	-1	x	x
Cc1cccnc1NC(=O)Nc1ccc(F)cc1	-2	-1	-2	1	x	x
Cc1ccc(CNC(=O)CO/N=C/c2ccc(C(C)(C)C)cc2)cc1	2	-19	7	-3	x	x
NC(Cc1ccccc1)c1csc(Nc2nncc3ccccc23)n1 (stereo not drawn)	-51	x	15	-63	x	x
CCn1nnnc1SCC(=O)N1CCCc2ccccc21	-1	1	0	11*	0	3
O=C1CCCC[C@@H](O)[C@H](O)C[C@H](c2ccccc2)O1	-1	x	1	-1	x	x
COc1ccc(OCC(=O)OCC(=O)NC2CCCC2)cc1	1	-2	3	-3	x	x
CCN(CC)C(=O)c1csc([C@@H]2O[C@H](CO)[C@H](O)[C@H](O)[C@H]2O)n1	5	x	17	1	x	x
NC(=O)CSc1nc2c(sc(=S)n2-c2ccccc2)c(=O)[nH]1	10*	-1	8	-1	-3	1
Nc1ccc(N2CCOCC2)c2nonc12	31*	-20	5	-12	-4	-1
CN1CCN(C(c2ccccc2)c2nnnn2C(C)(C)C)CC1 (stereo not drawn)	12*	x	-3	5	-1	-7
C=CCOc1ccc(/C(O)=C2/C(=O)C(=O)N(CCCN3CCOCC3)C2c2ccccc2)cc1 (stereo not drawn)	11*	0	7	1	-4	-2
Cc1ccc(S(=O)(=O)N2CCC(C(=O)NNC(=O)c3ccncc3)CC2)cc1	9	0	-2	12*	-6	-4
